This note sets out measurements from PubChem BioAssay (Tox21).

Inconclusive results are not listed. Values without a mark were called inactive. Active and inactive are the calls of the source. Unless noted, calls follow the shape of the full dose curve.
% is scaled to controls: 0 for no effect and ±100 for the full control effect; potency is read from the fitted curve at half-maximal effect.

System in the first test: not listed separately
The test is described as follows: qHTS assay to identify small molecule agonists of the estrogen related receptor (ERR) signaling pathway (AID 1224820; active = well fitted activation curve with a large enough effect in the repeat runs). To be noted: ERR reporter cell line, luciferase agonist mode; series mostly up to 46.1 µM; activation: at the top concentration. The essentials: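 Following a 6 h settling period, 2,000 ERR cells per well receive DMSO-dissolved compounds by pin tool and incubate 18 h at 37 C; agonist activity is scored from One-Glo luminescence read 30 min post-addition.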
On the technique in general: Quantitative high-throughput screening tests each substance at several concentrations.
Take `c1ccc2c(c1)CCC[C@H]2Nc1nc2ccccc2[nH]1`: the “activation” value is -27.7%.

With `Clc1ccc(N2CCN(Cc3c[nH]c4ncccc34)CC2)cc1`, the “activation” value was -30.1%.

As to `N#C/C(=C\c1ccc(O)c(O)c1)C(=O)c1ccc(O)c(O)c1`, the “activation” value was 8.97%.

Regarding `O=C1OC(=O)C2C3CCC(O3)C12` (configuration not stated), the “activation” value was 9.79%.

For `NC(=O)C1=CN(C2OC(COP(=O)(O)OP(=O)(O)OC[C@H]3O[C@@H](n4cnc5c(N)ncnc54)[C@H](OP(=O)(O)O)C3O)C(O)C2O)C=CC1` (some centres not stated), the “activation” value was 18.7%.

With `CN(C)C(=O)[C@H](O)[C@H](Cc1ccccc1)NC(=O)c1cc2cc(Cl)ccc2[nH]1`, the “activation” value was -29.1%.

Regarding `COc1cc2c(CCNC(C)=O)c[nH]c2cc1Cl`, the “activation” value was 15.1%.

Turning to `Nc1nc(OCC2CCCCC2)c2[nH]cnc2n1`, the “activation” value is -28.5%.

For the compound `COC(=O)c1c(C)[nH]c(C)c1C(=O)c1ccccc1Cc1ccccc1`, the “activation” value is -40.9%.

As for `OC1(c2ccc(Cl)cc2)CCN(Cc2c[nH]c3ccccc23)CC1`, the “activation” value was -28.1%.

Consider `Cc1cc(NC(=O)Nc2ccc3c(ccn3C)c2)sn1`, for which the Potency was 10.2 µM (active).

With `O=c1[nH]c2cc(C(F)(F)F)ccc2n1-c1cc(C(F)(F)F)ccc1O`, the “activation” value was -42.8%.

With `CNc1ncnc2c1ncn2[C@@H]1O[C@H](CO)C(O)[C@H]1O` (some centres not stated), the “activation” value is 5.49%.

In the case of `COC(=O)[C@H](NC(=O)c1cc(-c2ccccc2)nc2ccccc12)c1ccccc1`, the “activation” value was -29.8%.

Take `Fc1ccc2[nH]c(CN3CCN(c4ccccn4)CC3)cc2c1`: the “activation” value was -47.8%.

For the compound `CO/N=C(\C(=O)N[C@@H]1C(=O)N2C(C(=O)O)=C(COC(C)=O)CS[C@H]12)c1csc(N)n1` (stereo in doubt), the “activation” value was 16%.

On to `O=C(Nc1ccncc1)c1cc([N+](=O)[O-])ccc1Cl`, for which the “activation” value was -31.9%.

With `CC(C)(C)[C@]1(O)CCN2C[C@H]3c4ccccc4CCc4cccc(c43)[C@@H]2C1`, the Potency result is “inactive”.

On to `CCCCCCC(=O)OC1CC(C)(C)NC(C)(C)C1`, for which the “activation” value is -0.453%.

As to `COc1ccccc1N1CCN(CCN(C(=O)C2CCCCC2)c2ccccn2)CC1`, the “activation” value is -53.6%.

The next test relates to estrogen-related receptor alpha (ERRalpha) with PGC-1alpha coactivator, human. The test is described as follows: qHTS assay to identify small molecule antagonists of the estrogen related receptor signaling pathway with the pleiotropic PPARgamma coactivator (PGC) (AID 1224821). Also: nearly all actives have a fitted effect of over 50% in size.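 As to activity change, negative = inhibition: lower luminescence signal means antagonism of PGC/ERR signalling.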 Conditions: ERR/PGC reporter cell line, luciferase, antagonist mode; series mostly up to 46.1 µM; activity change, negative = inhibition: at the top concentration. The essentials:
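Screening used NTP's PGC/ERR cells, dosed via pin tool with compound in DMSO alongside positive and negative controls. After 18 h at 37 C, One-Glo reagent sat 30 min at room temperature before luminescence detection.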
Consider `c1ccc2c(c1)CCC[C@H]2Nc1nc2ccccc2[nH]1`, for which the “activity change, negative = inhibition” value is -21.7%.

Regarding `Clc1ccc(N2CCN(Cc3c[nH]c4ncccc34)CC2)cc1`, the “activity change, negative = inhibition” value is 8.64%.

For the compound `N#C/C(=C\c1ccc(O)c(O)c1)C(=O)c1ccc(O)c(O)c1`, the “activity change, negative = inhibition” value is 49.7%.

Consider `O=C1OC(=O)C2C3CCC(O3)C12` (configuration not stated), for which the “activity change, negative = inhibition” value was 83.2%.

Take `NC(=O)C1=CN(C2OC(COP(=O)(O)OP(=O)(O)OC[C@H]3O[C@@H](n4cnc5c(N)ncnc54)[C@H](OP(=O)(O)O)C3O)C(O)C2O)C=CC1` (some centres not stated): the “activity change, negative = inhibition” value is 144%.

In the case of `N[C@@H](Cc1ccc(O)c(O)c1)C(=O)O`, the “activity change, negative = inhibition” value was -9.52%.

As for `CN(C)C(=O)[C@H](O)[C@H](Cc1ccccc1)NC(=O)c1cc2cc(Cl)ccc2[nH]1`, the “activity change, negative = inhibition” value was 5.59%.

As for `COc1cc2c(CCNC(C)=O)c[nH]c2cc1Cl`, the “activity change, negative = inhibition” value was 2.19%.

Turning to `Nc1nc(OCC2CCCCC2)c2[nH]cnc2n1`, the “activity change, negative = inhibition” value is 32.5%.

Turning to `O=C(c1ccc2c(c1)OCCO2)N1CCCCC1`, the “activity change, negative = inhibition” value is 18.3%.

In the case of `O=C1C(SCCO)=C(SCCO)C(=O)c2ccccc21`, the Potency is 18.8 µM (active).

In the case of `COC(=O)c1c(C)[nH]c(C)c1C(=O)c1ccccc1Cc1ccccc1`, the “activity change, negative = inhibition” value was 11.4%.

As for `CN[C@H](CC(=O)O)C(=O)O`, the “activity change, negative = inhibition” value was -1.87%.

For the compound `OC1(c2ccc(Cl)cc2)CCN(Cc2c[nH]c3ccccc23)CC1`, the “activity change, negative = inhibition” value was 131%.

As to `Cc1cc(NC(=O)Nc2ccc3c(ccn3C)c2)sn1`, the “activity change, negative = inhibition” value is 115%.

With `O=c1[nH]c2cc(C(F)(F)F)ccc2n1-c1cc(C(F)(F)F)ccc1O`, the “activity change, negative = inhibition” value was -20.9%.

Consider `O=C(O)CCC/C=C\C[C@@H]1[C@@H](/C=C/[C@H](O)C2Cc3ccccc3C2)[C@@H](F)C[C@@H]1O`, for which the “activity change, negative = inhibition” value is -1.37%.

On to `CN(C)CCCC1(c2ccc(F)cc2)OCc2cc(C#N)ccc21` (configuration not stated), for which the “activity change, negative = inhibition” value is 36.9%.

On to `CNc1ncnc2c1ncn2[C@@H]1O[C@H](CO)C(O)[C@H]1O` (some centres not stated), for which the “activity change, negative = inhibition” value was 127%.

Turning to `COC(=O)[C@H](NC(=O)c1cc(-c2ccccc2)nc2ccccc12)c1ccccc1`, the “activity change, negative = inhibition” value was -11.8%.

In the case of `C[C@](Cc1ccc(O)c(O)c1)(NN)C(=O)O`, the “activity change, negative = inhibition” value was 1.52%.

`O=C(c1cc(O)c(O)c([N+](=O)[O-])c1)c1ccccc1F`: the Potency is 22.8 µM (active).

Consider `Fc1ccc2[nH]c(CN3CCN(c4ccccn4)CC3)cc2c1`, for which the “activity change, negative = inhibition” value is 26.5%.

As for `O=C(Nc1ccncc1)c1cc([N+](=O)[O-])ccc1Cl`, the “activity change, negative = inhibition” value is 0.728%.

For `CC(C)(C)[C@]1(O)CCN2C[C@H]3c4ccccc4CCc4cccc(c43)[C@@H]2C1`, the Potency was 17.4 µM (active).

As to `COc1cc(C(O)C(=O)O)ccc1O` (configuration not stated), the “activity change, negative = inhibition” value was -0.98%.

In the case of `C[C@H]1CC2C3CCC4=CC(=O)C=C[C@]4(C)[C@@]3(Cl)[C@@H](O)C[C@]2(C)[C@@]1(O)C(=O)CO` (some centres not stated), the “activity change, negative = inhibition” value was 4.73%.
